Over roughly 81,000 sequences, “one-hybrid fitness for binding parS DNA” has its median near -0.17; the highest 2% begin near 0.51. For the sample, the highest values were picked, then their nearest neighbours and some sequences at random.
B1: Caulobacter ParB omega fusion; a variant is named by its letters at X, in order, B8GW30 (parent)
chain: MESVVVGEPGMSEGRRGLGRGLSALLGEVDAAPAQAPGEQLGGSREAPIEILQRNPDQPRRTFREEDLEDLSNSIREKGVLQPILVRPSPDTAGEYQIVAGERAWRAAQRAGLKTVPIMVRELDDLAVLEIGIIENVQRADLNVLEEALSYKVLMEKFERTQENIAQTIGKSXSHVANXMRLLXLPDEVQSYLVSGELTAXHARAIAAAADPVALAKQIIEGGLSVRETEALARKAPNLSAGKSKGGRPPRVKDTDTQALESDLSSVLGLDVSIDHRGSTGTLTITYATLEQLDDLCNRLTRGI

Variants of: B1
Assay: one-hybrid fitness for binding parS DNA (scaled: cognate 1, non-cognate 0); higher = stronger binding
Details: with parS DNA site
Outline: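 On M9-minus-histidine containing 0.1 mM IPTG and 5 mM 3-AT, E. coli USO cells with a HIS3 reporter, site 19 bp from the promoter, grew 48 hours at 37°C to select Caulobacter ParB libraries randomised at four specificity codons. Plasmids from before and after were Illumina-sequenced, with three replicate libraries pooled and variants under 10 reads left out. Fitness is the log change in variant-to-wild-type read ratio, rescaled against cognate and non-cognate.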

Variant | one-hybrid fitness for binding parS DNA
DCPY | ≤ 0.2
CRRI | ≤ 0.2
RPQT | ≤ 0.2
RSQK | ≤ 0.2
REQT | ≤ 0.2
RDQT | ≤ 0.2
RSQT | 0.874
RCQT | 0.936
MKGT | ≤ 0.2
PHAA | ≤ 0.2
CNAG | ≤ 0.2
SQES | ≤ 0.2
CCPY | ≤ 0.2
RKKG | 0.802
RKVF | ≤ 0.2
RKKP | ≤ 0.2
RKVY | 0.412
RKVG | 0.942
RKKD | ≤ 0.2
NRVQ | ≤ 0.2
PLNP | ≤ 0.2
RIQY | 0.442
RKQC | 0.825
RSQQ | ≤ 0.2
RHQC | 0.951
RHQP | ≤ 0.2

Variant | one-hybrid fitness for binding parS DNA
RIQC | 1
RSQC | 0.958
RKQQ | ≤ 0.2
RKQY | 0.4
REQC | ≤ 0.2
RIQQ | ≤ 0.2
RHQD | ≤ 0.2
VCLS | ≤ 0.2
NNQG | ≤ 0.2
QKHV | ≤ 0.2
RRQC | 0.63
RMQC | 1.02
RLQC | 0.998
RMQL | ≤ 0.2
RLQQ | ≤ 0.2
RPQC | ≤ 0.2
RLQY | 0.495
RCQC | 0.994
RDQC | ≤ 0.2
NRQC | ≤ 0.2
RMQF | ≤ 0.2
RRQR | ≤ 0.2
NGPC | ≤ 0.2
QQNS | ≤ 0.2
IKKF | ≤ 0.2
DIKG | ≤ 0.2

Variant | one-hybrid fitness for binding parS DNA
YPGG | ≤ 0.2
FNTL | ≤ 0.2
LPNG | ≤ 0.2
RCNA | 0.719
RWRA | 0.474
RCRA | 0.796
RGNA | 0.394
RPNA | ≤ 0.2
RWDA | 0.29
RPRA | ≤ 0.2
RPDA | ≤ 0.2
RSNA | 0.596
RWNA | 0.425
RCDA | 0.567
RENA | ≤ 0.2
YTPK | ≤ 0.2
NRGR | ≤ 0.2
WRHM | ≤ 0.2
TEAW | ≤ 0.2
HGTW | ≤ 0.2
PNLY | ≤ 0.2
DLLY | ≤ 0.2
RFNA | 0.57
REDA | ≤ 0.2
RSDA | 0.515
RCYH | 0.301

Variant | one-hybrid fitness for binding parS DNA
RDDA | ≤ 0.2
RGYA | 0.225
RDRA | ≤ 0.2
RCYA | 0.619
KFNA | ≤ 0.2
RSRA | 0.605
RGRA | 0.496
RFDA | 0.46
CFAA | ≤ 0.2
RNLW | ≤ 0.2
NVSV | ≤ 0.2
DDCG | ≤ 0.2
KMYG | ≤ 0.2
QRCI | ≤ 0.2
APES | ≤ 0.2
SERT | ≤ 0.2
LITT | ≤ 0.2
MNRC | ≤ 0.2
DIAI | ≤ 0.2
ACMT | ≤ 0.2
YQQG | ≤ 0.2
RSPA | ≤ 0.2
DSYA | ≤ 0.2
RSYA | 0.602
RHKP | ≤ 0.2
RHKS | 0.777

Variant | one-hybrid fitness for binding parS DNA
RHVN | 0.302
RHVD | ≤ 0.2
RHVS | 0.927
RHKN | 0.365
KQDV | ≤ 0.2
HTPC | ≤ 0.2
AALR | ≤ 0.2
WLII | ≤ 0.2
YSML | ≤ 0.2
RMKD | ≤ 0.2
RMVT | 0.875
RMVF | 0.259
RMKM | 0.391
RMKT | 0.764
RMVR | ≤ 0.2
TDKS | ≤ 0.2
CMDR | ≤ 0.2
TNLK | ≤ 0.2
RLIP | ≤ 0.2
RLPD | ≤ 0.2
RLIS | 1
RLPS | 0.86
RLPN | 0.225
RLIN | 0.38
IHED | ≤ 0.2
PMWM | ≤ 0.2

Variant | one-hybrid fitness for binding parS DNA
NFKG | ≤ 0.2
RFVN | 0.26
RFKG | 0.988
RFVG | 0.77
RFKD | ≤ 0.2
NFVG | ≤ 0.2
LLAH | ≤ 0.2
KLSS | ≤ 0.2
YSYS | ≤ 0.2
RRKG | 0.708
RRKF | ≤ 0.2
RRVR | ≤ 0.2
RRVG | 0.836
RRKK | ≤ 0.2
RRVQ | ≤ 0.2
LFLG | ≤ 0.2
SWLK | ≤ 0.2
PTSL | ≤ 0.2
QPAA | ≤ 0.2
FRES | ≤ 0.2
PPSL | ≤ 0.2
SYQW | ≤ 0.2
RGDA | 0.235
DTNA | ≤ 0.2
RTDA | 0.554
RTNA | 0.722

Variant | one-hybrid fitness for binding parS DNA
NTNA | ≤ 0.2
WHYV | ≤ 0.2
HFVM | ≤ 0.2
QFAC | ≤ 0.2
RLGH | 0.204
RIGH | 0.246
REGG | 0.2
RCGG | 1.01
RLGN | 0.469
RLGG | 0.995
RIGD | ≤ 0.2
RIGG | 1.02
RSGK | ≤ 0.2
RPGG | ≤ 0.2
RSGG | 0.998
RDGG | ≤ 0.2
HLHN | ≤ 0.2
EVNR | ≤ 0.2
RCWR | ≤ 0.2
NFVA | ≤ 0.2
MAPR | ≤ 0.2
YLCV | ≤ 0.2
DLKG | ≤ 0.2
TWYC | ≤ 0.2
TAYD | ≤ 0.2
PPTG | ≤ 0.2

Variant | one-hybrid fitness for binding parS DNA
RQPD | ≤ 0.2
RQPH | ≤ 0.2
RQIG | 0.805
RQPG | 0.514
RQIH | ≤ 0.2
RQIN | 0.248
LCRT | ≤ 0.2
CNIR | ≤ 0.2
TNIS | ≤ 0.2
ASKM | ≤ 0.2
RSND | ≤ 0.2
RPDS | ≤ 0.2
RSDP | ≤ 0.2
RCNP | ≤ 0.2
RCNS | 0.908
RSNH | 0.203
RCDS | 1.02
RSDS | 0.939
RSNS | 0.959
RCDP | 0.204
RPNS | ≤ 0.2
RSDH | ≤ 0.2

From a collection of fitness landscapes (doi:10.1016/j.celrep.2020.107928)
